# From PubChem
# Pf apPOL inh – Pf-apPOL inhibitors, biochemical, fluorescence; Plasmodium falciparum apicoplast DNA polymerase (apPOL); Recombinant Pf-apPOL, molecular beacon fluorescence, 1.5 h; inhibition, % at 10 µM; actives 0.25% (n = 210,000)
# mHTT-CaM PPI inh – mutant huntingtin-calmodulin interaction inhibitors – biochemical, AlphaScreen, primary screen. AlphaScreen His-mHTT/GST-CaM binding, luminescence. inhibition, % at 15 µM. actives 3.6% (n = 190,000). AID 1671202, 2021
# A number is an active result; i = inactive; nt = no result shown; + = active, no number. Shown is part of a subset that was picked to be rich in hits. Rule as the data show it: active = inhibition above about 50%; inactive = the rest.
SMILES,Pf apPOL inh,mHTT-CaM PPI inh
S=c1[nH]nc(-c2ccncc2)n1N=Cc1cccnc1,i,nt
O=C(O)C1Cc2ccccc2CN1 (configuration not stated),i,i
CN(C)c1ccc(/C=C2\SC(=O)N(CCc3nnc(N)s3)C2=O)cc1,i,i
O=C1Nc2ccccc2/C1=C/c1ccc(Cl)cc1Cl,i,i
COc1cc(/C=C2\C(=O)ON=C2C)ccc1OCc1cccc(F)c1,i,100.0
CCN1CCN(C(=O)C2CCCN(c3ncnc4c3nc3n4CCCCC3)C2)CC1 (configuration not stated),i,i
O=C(NNC(=O)c1ccc(Cl)cc1)C(=O)NNC(=O)c1ccc(Cl)cc1,90,nt
Cc1nn(C(=O)c2cccs2)c(C)c1Sc1ccc(Br)cc1,i,i
C(=Nc1c(-c2ccccc2)nc2n1CCS2)c1ccccc1,i,59
CNc1cc(-n2nc(C)cc2-c2ccccc2)ncn1,i,i
O=C1/C(=C/N(C(=O)c2ccco2)c2ccc([N+](=O)[O-])cc2)Sc2ccccc21,i,i
Nc1c(N2CCSCC2)c(=O)c1=O,i,nt
CCc1ccc(N(CC(=O)N2CCCC2)S(=O)(=O)c2ccccc2)cc1,i,i
Cc1ccc(N=C2NC(=O)/C(=C/c3ccco3)S2)cc1,i,69
CN(CC(=O)NCc1ccco1)S(=O)(=O)c1ccc2[nH]c3c(c2c1)CCCC3,i,i
COc1ccc(NC(=O)C2CC(=O)N(C)C(=Nc3ccc(Cl)c(C(F)(F)F)c3)S2)cc1 (configuration not stated),i,i
COc1ccc(CN2CCN(C(=O)c3ccc(C)nc3)CC2)cn1,i,i
Cc1cccc(N2CCN(C(=O)C3CCCN(c4cnn(C)c(=O)c4)C3)CC2)c1C (configuration not stated),i,i
COc1ccc(C(O)(C#Cc2ccccc2)c2ccccc2)cc1 (configuration not stated),i,60
COc1ccc(N2CC(c3nnc(NC(=O)c4ccc(Cl)cc4)o3)CC2=O)cc1 (configuration not stated),i,i
CN1CCC(N2CCN(C(=O)c3cc4cn(C5CCCC5)cc4s3)CC2)CC1,i,i
O=C(Cn1cnc2c(oc3ccccc32)c1=O)Nc1cc(F)ccc1F,i,i
O=C(Nc1nc2c(s1)CN(S(=O)(=O)c1ccccc1)CC2)c1ccccc1F,i,i
CCCNC(=O)c1ccc(-c2cccnc2)nc1,i,i
CC(C)CC(=O)NC(c1cccs1)c1ccc2cccnc2c1O (configuration not stated),i,100
SMILES,Pf apPOL inh,mHTT-CaM PPI inh
COCCCNC(=O)c1ccc2nc(-c3cccs3)c(-c3cccs3)nc2c1,i,i
Nc1ccc(C(=O)Nc2ccc(-c3nc4ccc(NC(=O)c5ccc(N)cc5)cc4[nH]3)cc2)cc1,i,52
Cc1ccccc1NC(=O)c1ccc(-c2cccc(F)c2)nc1,i,i
COc1ccc(C2=CC(c3ccc(F)c(Br)c3)n3ncnc3N2)cc1 (configuration not stated),i,i
CCCCONC(=NS(=O)(=O)c1ncn[nH]1)Nc1nc(C)cc(C)n1,i,i
O=C1NC(=O)[C@H]2[C@@H]1[C@@H](C(=O)c1ccccc1)N1c3ccccc3C=C[C@H]21,nt,58
O=C(Cc1nc(-c2ccccn2)n[nH]1)Nc1cccc(F)c1,i,99
Cc1ccc(NC(=O)Cn2ccc3c(=O)[nH]ccc32)c(C)c1,i,i
COc1ccc(C(=O)N2CCC(CCOc3ccccc3)CC2)c(C)c1,i,59.8
Cc1ccc(O)c(C=Nc2ccc(Br)c3cccnc23)c1,i,101
Clc1ccc(OCCCN2CCOCC2)cc1,i,i
COc1cccc(CNc2ccc3c(c2)ncn3C2CCCCC2)c1OC,i,i
O=C(Nc1ncccn1)c1c(O)c2cccc3c2n(c1=O)CCC3,i,56
Cc1ccc(NC(=O)N2CCCC(CCC(=O)N3CCC(Cc4ccccc4)CC3)C2)cc1 (configuration not stated),i,54.0
Cc1ccc2[nH]c3c(c2c1)CC(NC(=O)CC(C)C)CC3 (configuration not stated),i,93
Cc1ccc(-n2nc3c(c2NC(=O)c2ccco2)CSC3)c(C)c1,i,52.0
CCCCCCN1C[C@H](O)[C@@H](n2cc(-c3ccc(F)cc3)nn2)C[C@@H]1c1ccccc1,i,i
CC(C)C(=O)NC(c1ccccc1)c1ccc2cccnc2c1O (configuration not stated),i,100.0
CCCCC[C@@H](C)N1C[C@H](COCc2ccccc2)Oc2cc(N3CCC[C@@H]3CO)ccc2S1(=O)=O,i,i
CCN(CC)C(=O)C1CCCN(Cc2ccccc2Cl)C1 (configuration not stated),i,i
CCNC(=O)C1Cc2ccccc2N2CCN(c3cnccn3)CC12 (configuration not stated),i,i
C=CCOc1ccc(/C=C2\C(=O)NN(c3ccccc3)C2=O)cc1OC,i,i
CN(C)c1ccc(C=Nc2nc(-c3ccccc3)cs2)cc1,i,65
CCCOc1ccc(C(=O)Nc2ccc(N3CCCC3)cc2)cc1,i,i
COc1ccc(CN2CCc3nc(N4CCN(c5ccccn5)CC4)ncc3C2)c(OC)c1,i,i
SMILES,Pf apPOL inh,mHTT-CaM PPI inh
COC(=O)c1cnc2nc(C)ccc2c1Nc1ccc(Br)cc1C,i,94
O=C(NC1CC2CC1CN2C(=O)Nc1ccc(Cl)cc1F)c1cccnc1 (configuration not stated),i,i
CCOc1ccc(CNC(=O)CCCN2C(=O)CCn3nc(C)cc32)cc1,i,i
COc1ccc(C(=O)N2CCC(c3cc4n(n3)CCCN(C)C4=O)CC2)cc1,i,i
Clc1ccc(-c2csc(Nc3ccccc3)n2)s1,i,nt
CCC(=O)Nc1nonc1-c1nc2ccccc2n1Cc1ccc(Cl)c(Cl)c1,i,i
CCOc1ccccc1NC(=O)c1c(NC(=O)CN2CCOCC2)sc2c1CCC2,i,i
Cc1ccc(-c2csc(/C(C#N)=C/c3ccc(N(C)C)cc3)n2)cc1,i,i
CCCCOc1ccc(C(=O)Nc2ccc(N3CCCC3=O)cc2)cc1,i,88
Cc1ccc(NC(=O)Cc2nc(-c3ccccn3)n[nH]2)cc1,i,69
Cc1nc(Nc2ccc(F)cn2)sc1C(=O)N1CCN(C2CCCCC2)CC1,i,i
CCN1CCC2(CC1)N=C(c1ccc(C)c(C)c1)CC(c1cc(Cl)ccc1O)N2 (configuration not stated),i,i
O=C(c1c(F)cccc1F)N1CCN(c2ccc(Cl)c(Cl)c2)CC1,i,i
CCc1nccn1Cc1noc(-c2ccccc2C)n1,i,i
O=[N+]([O-])c1ccc(C2Nc3c(cccc3C(F)(F)F)C3C=CCC32)cc1 (configuration not stated),i,i
Cc1nnsc1C(=O)Nc1ccc(CN2CCS(=O)(=O)CC2)cc1,i,nt
Cn1cc2c3c(cccc31)CN(C(=O)c1ccc(Br)cc1)CC2,i,54
O=C1OC(c2ccc(Br)cc2)=N/C1=C\c1cccc(F)c1,i,i
CNc1cc(Nc2ccccc2)c2c3c(onc13)-c1ccccc1C2=O,i,98
Oc1c(C(Nc2cccc(C(F)(F)F)c2)c2cccnc2)ccc2cccnc12 (configuration not stated),i,99
COc1ccc(-c2noc(-c3ncn4c3COC(c3ccc(F)cc3)C4)n2)cc1OC (configuration not stated),i,i
Cc1cccc(CN2CCCn3nc(C(=O)NCCCOC(C)C)cc3C2=O)c1,i,i
CCc1ccc(S(=O)(=O)N=C2C=C(Nc3ccccc3)C(=O)c3ccccc32)cc1,i,93
CC1=NN(c2ccc(S(N)(=O)=O)cc2)C(=O)/C1=C/c1ccc(O)cc1,i,i
Cc1cc(=O)n(CC(=O)Nc2ccc(F)c(C(F)(F)F)c2)cn1,i,i
